According to PubChem BioAssay (EPA / NIEHS):
Calls of active or inactive are those of the source. The calls were made as follows: active = hit-call score of the fitted dose curve at least 0.9, where 1 is the maximum; inactive = score below 0.9.

Key:
Settings in all cases: mRNA level, 48 h; actives raise or lower the signal
CYP2C9 (gene 1559) = experiment: LTEA_HepaRG_CYP2C9: Life Technologies and Expression Analysis (LTEA) Assay for CYP2C9 using HepaRG (AID 2283484)
In short: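 Eight-point concentration-response (highest 100 uM, half-log dilutions) in HepaRG cells for 48 h; CYP2C9 expression by qRT-PCR normalized to ACTB, GAPDH, POLR2A. Bidirectional fit, DMSO baseline.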

CYP2E1 (gene 1571) = experiment: LTEA_HepaRG_CYP2E1: Life Technologies and Expression Analysis (LTEA) Assay for CYP2E1 using HepaRG (AID 2283485)
In short: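 Readout is qRT-PCR of CYP2E1 mRNA, normalized to three housekeeping genes and fitted bidirectionally against 0.5% DMSO. HepaRG cells were dosed 48 h at eight concentrations, highest 100 uM with half-log dilutions.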

CYP4A11 (gene 1579) = experiment: LTEA_HepaRG_CYP4A11: Life Technologies and Expression Analysis (LTEA) Assay for CYP4A11 using HepaRG (AID 2283486)
In short: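 Readout is CYP4A11 transcript level by qRT-PCR, normalized to three housekeeping genes and fitted bidirectionally against 0.5% DMSO. Human HepaRG cells were treated 48 h, in duplicate, with an 8-point half-log series topping at 100 uM.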

[1] = read-out: Cytochrome P450 3A4 (Homo sapiens) (UniProt P08684); experiment: LTEA_HepaRG_CYP3A4: Life Technologies and Expression Analysis (LTEA) Assay for CYP3A4 using HepaRG (AID 2283487)
In short: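 Differentiated HepaRG cells, plated 48 h, then dosed 48 h in serum-free induction medium with 0.5% DMSO, 8 half-log concentrations up to 100 uM, duplicate. CYP3A4 mRNA by qRT-PCR, normalized to ACTB/GAPDH/POLR2A; bidirectional fit versus DMSO.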

[2] = read-out: DNA damage-inducible transcript 3 (DDIT3), DDIT3 (gene 1649); experiment: LTEA_HepaRG_DDIT3: Life Technologies and Expression Analysis (LTEA) Assay for DNA damage-inducible transcript 3 (DDIT3) using HepaRG (AID 2283488)
In short: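 Cells are human HepaRG liver cells treated for 48 h with eight half-log concentrations up to 100 uM in 0.5% DMSO. Transcript levels come from qRT-PCR normalized to three housekeeping genes, with activity fitted in both directions relative to vehicle.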

[3] = read-out: Pro-epidermal growth factor (Homo sapiens) (UniProt P01133); experiment: LTEA_HepaRG_EGF: Life Technologies and Expression Analysis (LTEA) Assay for Epidermal growth factor (EGF) using HepaRG (AID 2283489)
In short: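 EGF transcript measured by Fluidigm TaqMan qRT-PCR with three housekeeping genes for normalization, 48 h after dosing HepaRG cultures in duplicate (top 100 uM, half-log steps, 0.5% DMSO vehicle). Gain or loss relative to DMSO fitted.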

[4] = read-out: Early growth response protein 1 (EGR1) transcription factor, EGR1 (gene 1958); experiment: LTEA_HepaRG_EGR1: Life Technologies and Expression Analysis (LTEA) Assay for Early growth response protein 1 (EGR1) transcription factor using HepaRG (AID 2283490)
In short: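 EGR1 expression change in human HepaRG after 48 h chemical exposure, assessed by housekeeping-normalized qRT-PCR; concentration-response up to 100 uM, fitted in both directions against DMSO controls.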

[5] = read-out: Ezrin (EZR), EZR (gene 7430); experiment: LTEA_HepaRG_EZR: Life Technologies and Expression Analysis (LTEA) Assay for Ezrin (EZR) using HepaRG (AID 2283491)
In short: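 EZR transcript levels came from Fluidigm qRT-PCR and were normalized to three housekeeping genes after 48 h chemical exposure of HepaRG cells. Dosing used an 8-point half-log series with a 100 uM top concentration in 0.5% DMSO, tested in duplicate; both directions were fitted versus vehicle.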

CYP3A5 (gene 1577) = experiment: LTEA_HepaRG_CYP3A5: Life Technologies and Expression Analysis (LTEA) Assay for CYP3A5 using HepaRG (AID 2283493)
In short: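 Human HepaRG hepatic cells receive 48 h chemical treatment at eight concentrations (half-log steps from 100 uM) in 0.5% DMSO. Expression of CYP3A5 is quantified by Fluidigm qRT-PCR and normalized to three reference genes.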

[6] = read-out: Fatty Acid-Binding Protein 1 (FABP1), FABP1 (gene 2168); experiment: LTEA_HepaRG_FABP1: Life Technologies and Expression Analysis (LTEA) Assay for Fatty Acid-Binding Protein 1 (FABP1) using HepaRG (AID 2283494)
In short: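 Values reflect bidirectional concentration-response fitting of FABP1 mRNA change against 0.5% DMSO controls. Human HepaRG cultures received eight half-log doses (top 100 uM) for 48 h; expression quantified by TaqMan qRT-PCR with housekeeping-gene normalization.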

[7] = read-out: Cytochrome P450 4A22 (Homo sapiens) (UniProt Q5TCH4); experiment: LTEA_HepaRG_CYP4A22: Life Technologies and Expression Analysis (LTEA) Assay for Cytochrome P450 4A22 (CYP4A22) using HepaRG (AID 2283495)
In short: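 Gene expression measured by qRT-PCR against three housekeeping genes (ACTB, GAPDH, POLR2A), with gain or loss fitted relative to 0.5% DMSO vehicle. HepaRG cultures received 48 h chemical treatment, top concentration 100 uM, half-log steps, duplicate wells.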

[8] = read-out: Cytochrome P450 7A1 (Homo sapiens) (UniProt P22680); experiment: LTEA_HepaRG_CYP7A1: Life Technologies and Expression Analysis (LTEA) Assay for Cytochrome P450 7A1 (CYP7A1) using HepaRG (AID 2283496)
In short: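 HepaRG, 48 h exposure, 8-pt half-log series from 100 uM, 0.5% DMSO vehicle, duplicates. Readout: TaqMan qRT-PCR mRNA vs three housekeeping genes; bidirectional curve fit against DMSO baseline.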

[9] = read-out: Glutathione S-Transferase (GSTA2), GSTA2 (gene 2939); experiment: LTEA_HepaRG_GSTA2: Life Technologies and Expression Analysis (LTEA) Assay for Glutathione S-Transferase (GSTA2) using HepaRG (AID 2283497)
In short: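 Oxidative-stress marker GSTA2 is quantified by TaqMan qRT-PCR in HepaRG cultures treated 48 h across an eight-point range to 100 uM. Expression is normalized to endogenous controls and compared with 0.5% DMSO vehicle.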

[10] = read-out: Glutamate-cysteine ligase catalytic (GCLC), GCLC (gene 2729); experiment: LTEA_HepaRG_GCLC: Life Technologies and Expression Analysis (LTEA) Assay for Glutamate-cysteine ligase catalytic (GCLC) using HepaRG (AID 2283498)
In short: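 Oxidative-stress marker GCLC is measured as mRNA change in human HepaRG liver cells after 48 h chemical treatment in 0.5% DMSO, eight concentrations from 100 uM. Activity is fitted bidirectionally against vehicle.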

[11] = read-out: growth arrest and DNA damage 45 (GADD45G), GADD45G (gene 10912); experiment: LTEA_HepaRG_GADD45G: Life Technologies and Expression Analysis (LTEA) Assay for growth arrest and DNA damage 45 (GADD45G) using HepaRG (AID 2283499)
In short: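 GADD45G transcript level by qRT-PCR (housekeeping-normalized: ACTB, GAPDH, POLR2A) after 48 h chemical treatment of a single HepaRG lot in serum-free induction medium; eight-point half-log series up to 100 uM in 0.5% DMSO, duplicates, up- or down-regulation scored.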

[12] = read-out: Glutamate-cysteine ligase regulatory (GCLM), GCLM (gene 2730); experiment: LTEA_HepaRG_GCLM: Life Technologies and Expression Analysis (LTEA) Assay for Glutamate-cysteine ligase regulatory (GCLM) using HepaRG (AID 2283500)
In short: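 Endpoint is GCLM transcript level by qRT-PCR, normalized to three housekeeping genes, after 48 h chemical exposure of human HepaRG cells (0.5% DMSO vehicle, top 100 uM, half-log dilutions). Fitting was bidirectional relative to DMSO.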

[13] = read-out: Glutathione S-transferase M3 (GSTM3), GSTM3 (gene 2947); experiment: LTEA_HepaRG_GSTM3: Life Technologies and Expression Analysis (LTEA) Assay for Glutathione S-transferase M3 (GSTM3) using HepaRG (AID 2283501)
In short: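 GSTM3 transcript levels came from Fluidigm TaqMan qRT-PCR normalized to three housekeeping genes, fitted in both directions against DMSO. HepaRG cultures received chemicals for 48 h in serum-free induction medium (0.5% DMSO), 8 half-log concentrations up to 100 uM, duplicate.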

[14] = read-out: Heat shock 70 kDa protein 1 (HSPA1A), gene 3303; experiment: LTEA_HepaRG_HSPA1A: Life Technologies and Expression Analysis (LTEA) Assay for Heat shock 70 kDa protein 1 (HSPA1A) using HepaRG (AID 2283502)
In short: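 Cells were plated and cultured for 48 h, then switched to serum-free induction medium. Chemicals were added at eight half-log concentrations up to 100 uM for 48 h. RNA was then isolated and HSPA1A measured by qRT-PCR with bidirectional curve fitting against DMSO.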

[15] = read-out: Hypoxia-inducible factor 1-alpha (Homo sapiens) (UniProt Q16665); experiment: LTEA_HepaRG_HIF1A: Life Technologies and Expression Analysis (LTEA) Assay for Hypoxia-inducible factor 1 (HIF1A) Trancription factor using HepaRG (AID 2283503)
In short: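 HIF1A transcript level read by qRT-PCR (ACTB, GAPDH, POLR2A normalization) after 48 h chemical exposure of HepaRG cultures. Eight half-log concentrations, top 100 uM, 0.5% DMSO vehicle, duplicates; bidirectional curve fit against DMSO baseline.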

[16] = read-out: Cytochrome P450 3A7 (Homo sapiens) (UniProt P24462); experiment: LTEA_HepaRG_CYP3A7: Life Technologies and Expression Analysis (LTEA) Assay for CYP3A7 using HepaRG (AID 2283492)
In short: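 CYP3A7 transcript measured by qRT-PCR (ACTB, GAPDH, POLR2A normalization) after 48 h chemical exposure of HepaRG cells in duplicate. Eight half-log concentrations, maximum 100 uM, 0.5% DMSO vehicle; bidirectional curve fitting against DMSO baseline.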

Measured: AC50

Sequence of Cytochrome P450 3A4 (Homo sapiens) (P08684 whole entry, looked up): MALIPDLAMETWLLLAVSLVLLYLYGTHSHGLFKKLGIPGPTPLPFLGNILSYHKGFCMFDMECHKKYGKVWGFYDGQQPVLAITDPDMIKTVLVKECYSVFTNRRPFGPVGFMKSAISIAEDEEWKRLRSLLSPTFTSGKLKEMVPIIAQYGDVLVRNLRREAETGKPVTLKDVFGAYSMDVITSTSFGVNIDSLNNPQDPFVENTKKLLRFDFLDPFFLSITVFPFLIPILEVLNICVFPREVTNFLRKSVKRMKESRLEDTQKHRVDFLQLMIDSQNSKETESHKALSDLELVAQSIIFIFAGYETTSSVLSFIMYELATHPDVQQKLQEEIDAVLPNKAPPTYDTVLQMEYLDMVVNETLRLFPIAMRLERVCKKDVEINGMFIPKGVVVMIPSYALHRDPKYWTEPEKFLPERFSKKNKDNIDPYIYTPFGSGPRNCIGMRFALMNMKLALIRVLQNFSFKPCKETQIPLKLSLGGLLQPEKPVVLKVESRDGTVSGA
Sequence of Hypoxia-inducible factor 1-alpha (Homo sapiens) (Q16665 whole entry, looked up): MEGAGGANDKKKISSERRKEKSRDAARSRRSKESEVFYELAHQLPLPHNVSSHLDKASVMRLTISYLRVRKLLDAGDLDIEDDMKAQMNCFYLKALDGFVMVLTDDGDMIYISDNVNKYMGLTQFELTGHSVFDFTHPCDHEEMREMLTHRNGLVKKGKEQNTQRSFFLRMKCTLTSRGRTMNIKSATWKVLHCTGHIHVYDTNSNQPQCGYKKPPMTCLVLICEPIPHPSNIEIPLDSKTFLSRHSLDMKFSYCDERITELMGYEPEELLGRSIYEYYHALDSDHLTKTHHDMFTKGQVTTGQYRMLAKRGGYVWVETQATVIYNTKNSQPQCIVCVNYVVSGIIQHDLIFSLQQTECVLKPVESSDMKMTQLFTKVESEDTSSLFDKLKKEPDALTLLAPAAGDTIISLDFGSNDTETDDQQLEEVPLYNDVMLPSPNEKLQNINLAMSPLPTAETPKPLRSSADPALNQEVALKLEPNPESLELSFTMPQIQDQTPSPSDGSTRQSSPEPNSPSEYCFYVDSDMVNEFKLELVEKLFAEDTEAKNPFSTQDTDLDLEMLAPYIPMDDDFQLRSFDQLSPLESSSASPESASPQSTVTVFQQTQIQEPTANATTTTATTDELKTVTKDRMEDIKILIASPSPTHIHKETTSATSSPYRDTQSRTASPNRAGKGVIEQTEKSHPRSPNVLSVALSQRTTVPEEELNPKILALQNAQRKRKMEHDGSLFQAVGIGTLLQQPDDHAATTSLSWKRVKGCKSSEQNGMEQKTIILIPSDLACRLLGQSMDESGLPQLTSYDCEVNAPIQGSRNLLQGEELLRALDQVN
Sequence of Cytochrome P450 3A7 (Homo sapiens) (P24462 whole entry, looked up): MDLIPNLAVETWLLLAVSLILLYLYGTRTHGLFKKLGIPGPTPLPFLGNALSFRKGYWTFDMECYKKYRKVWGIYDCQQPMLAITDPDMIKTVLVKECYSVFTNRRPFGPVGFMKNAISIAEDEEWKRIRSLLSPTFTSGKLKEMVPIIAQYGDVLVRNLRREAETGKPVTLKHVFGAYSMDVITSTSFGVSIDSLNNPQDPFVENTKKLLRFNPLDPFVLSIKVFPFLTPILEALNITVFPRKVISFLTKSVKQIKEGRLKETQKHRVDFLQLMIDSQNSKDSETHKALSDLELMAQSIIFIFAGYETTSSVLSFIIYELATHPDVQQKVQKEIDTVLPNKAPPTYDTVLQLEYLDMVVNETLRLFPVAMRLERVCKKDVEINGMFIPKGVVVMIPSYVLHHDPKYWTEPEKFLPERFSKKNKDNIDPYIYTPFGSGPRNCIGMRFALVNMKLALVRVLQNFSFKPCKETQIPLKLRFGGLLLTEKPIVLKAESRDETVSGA

Oc1ccccc1O
inactive: CYP2C9 (gene 1559) | CYP2E1 (gene 1571) | CYP4A11 (gene 1579) | [1] | [2] | [3] | [4] | [5] | CYP3A5 (gene 1577) | [6] | [7] | [8] | [9] | [10] | [11] | [12] | [13] | [14]

CN(C)C(=O)NC1(c2ccccc2)CCN(CC[C@@]2(c3ccc(F)c(F)c3)CN(C(=O)c3ccccc3)CCO2)CC1
active: CYP2E1 (gene 1571) 29.6 µM | CYP4A11 (gene 1579) 47 µM | [1] 2.69 µM | [2] 56.6 µM | [7] 47.3 µM | [11] 75.1 µM
inactive: CYP2C9 (gene 1559) | [3] | [4] | [5] | CYP3A5 (gene 1577) | [6] | [8] | [9] | [10] | [12] | [13] | [14] | [15]

CC1=C(C)S(=O)(=O)CCS1(=O)=O
active: CYP2C9 (gene 1559) 87.7 µM | CYP4A11 (gene 1579) 89.5 µM | [1] 50 µM | [3] 12 µM | [4] 80.6 µM | [16] 72 µM | [6] 88.1 µM | [7] 50 µM | [9] 90.3 µM | [10] 70.6 µM | [12] 0.214 µM | [15] 77.1 µM
inactive: CYP2E1 (gene 1571) | [2] | [5] | CYP3A5 (gene 1577) | [11] | [13] | [14]

CCCCCCCC(=O)OC
inactive: CYP2C9 (gene 1559) | CYP2E1 (gene 1571) | CYP4A11 (gene 1579) | [1] | [2] | [3] | [4] | [5] | [16] | CYP3A5 (gene 1577) | [6] | [7] | [9] | [10] | [11] | [12] | [13] | [14] | [15]

CCCCOC(=O)CCCCC(=O)OCCCC
inactive: CYP2C9 (gene 1559) | CYP2E1 (gene 1571) | CYP4A11 (gene 1579) | [1] | [2] | [3] | [4] | [5] | CYP3A5 (gene 1577) | [6] | [7] | [8] | [9] | [10] | [11] | [12] | [13] | [14] | [15]

c1ccc2occc2c1
inactive: CYP2C9 (gene 1559) | CYP2E1 (gene 1571) | CYP4A11 (gene 1579) | [1] | [2] | [3] | [4] | [5] | [16] | CYP3A5 (gene 1577) | [6] | [7] | [9] | [10] | [11] | [12] | [13] | [14] | [15]

CCCCc1nc2cccnc2n1Cc1ccc(-c2ccccc2-c2nnn[nH]2)cc1
inactive: CYP2C9 (gene 1559) | CYP4A11 (gene 1579) | [2] | [3] | [4] | [5] | CYP3A5 (gene 1577) | [7] | [9] | [10] | [11] | [12] | [13] | [14] | [15]
active: CYP2E1 (gene 1571) 28.6 µM | [1] 16 µM | [16] 13.7 µM | [8] 26.6 µM
